Results filed as inconclusive are left out. Active and inactive are the calls of the source. The calls were made as follows, unless noted: active = hit-call score of the fitted dose curve at least 0.9, where 1 is the maximum; inconclusive = response in the unintended direction; inactive = score below 0.9.

Assay [1] has as its target Cellular tumor antigen p53 (Homo sapiens) (UniProt P04637). The assay can be described thus: TOX21_p53_BLA_p2_ratio: Tox21 HCT-116 p53 Agonism Beta-lactamase Assay, Ratio, Phase 2 (AID 2283592). The essentials:
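In this cell-based reporter format, HCT116 cells were dosed with chemicals delivered from DMSO by 217-fold dilution and incubated 16 h at 37C. Emission at 460 and 530 nm after 2 h CCF4-AM loading provided the ratio, fitted upward versus DMSO.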

A short description of assay [2]: TOX21_p53_BLA_p3_viability: Viability Assessment in the Tox21 HCT-116 p53 Agonism Beta-lactamase Assay, Phase 3 (AID 2283593).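 Also: cells exposed to compound for 16 h before reading.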 The essentials:
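HCT-116 cells (4000/well) rested 5 h at 37C, then got DMSO compounds by pin tool (217-fold dilution) for 16 h at 37C, 5% CO2. After the bla read, CellTiter-Glo was added and luminescence read at 30 min, room temperature.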

Assay [3] concerns the target Cellular tumor antigen p53 (Homo sapiens) (UniProt P04637). The assay can be described thus: TOX21_p53_BLA_p3_ratio: Tox21 HCT-116 p53 Agonism Beta-lactamase Assay, Ratio, Phase 3 (AID 2283596). The essentials:
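HCT116 p53-bla cells (4000/well) given compound in DMSO (217-fold dilution) after 5 h, incubated 16 h at 37C. CCF4-AM substrate 2 h at room temperature; 460/530 nm emission ratio, gain fitted against DMSO.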

The target is the same in assay [4]. The assay can be described thus: TOX21_p53_BLA_p5_ratio: Tox21 HCT-116 p53 Agonism Beta-lactamase Assay, Ratio, Phase 5 (AID 2283599). The essentials:
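HCT-116 cells carrying a p53-inducible beta-lactamase reporter were seeded at 4000 cells/well and dosed after 5 h with compound in DMSO (217-fold dilution). After 16 h at 37C, CCF4-AM substrate was added for 2 h, and the 460/530 nm emission ratio was scored as gain-of-signal versus DMSO.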

Assay [5] shares this target. As to the kind of experiment: TOX21_p53_BLA_p4_ratio: Tox21 HCT-116 p53 Agonism Beta-lactamase Assay, Ratio, Phase 4 (AID 2283601). The essentials:
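HCT116 cells carrying an inducible beta-lactamase reporter were plated at 4000 cells/well, rested 5 h, then exposed to compounds in DMSO (217-fold dilution) for 16 h at 37C. CCF4-AM substrate was loaded 2 h at room temperature; 460/530 nm emission ratio scored gain-of-signal versus DMSO.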

Assay [6] concerns Thyroperoxidase (TPO), gene 54314. As to the kind of experiment: CCTE_Simmons_AUR_rTPO: CCTE's Amplex UltraRed Assay for Thyroperoxidase (TPO) Inhibition, Simmons Lab (AID 2283662). The essentials: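 Cell-free peroxidase activity assay using rat thyroid gland microsomes with excess H2O2 (300 uM) and 25 uM Amplex UltraRed. Compounds tested from 5 nM to 87.5 uM; fluorescence measured after 30 min at 37C, analysed relative to DMSO baseline.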

A short description of assay [7]: CCTE_Simmons_CellTiterGLO_HEK293T: Viability Assessment in CCTE's Assays for Thyroperoxidase (TPO) Inhibition, Simmons Lab (AID 2283665).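 Also: cells exposed to compound for 24 h before readout; actives reduce ATP signal below DMSO vehicle meaning cytotoxicity.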 The essentials:
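HEK293T, 10 000 cells/well, DMEM + 1% FBS; 8-pt titration 5 nM–87.5 uM [final], 0.5% DMSO; 24 hr, 37C, 5% CO2; CellTiter-Glo luminescence; n=3 biological replicates.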

Assay [8] concerns the target Luciferin 4-monooxygenase (Photinus pyralis) (UniProt P08659). As to the kind of experiment: CCTE_Simmons_QuantiLum_inhib_2: CCTE's Firefly Luciferase Inhibition Assay, Simmons Lab (AID 2283767).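 Also: potency for inhibitors that lower luciferase luminescence relative to DMSO.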 The essentials: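 Luminescence loss relative to DMSO vehicle defines inhibition; detection reagent containing 150 uM D-luciferin and 147 uM dATP (final, pH 7.8) is injected immediately before each read. Enzyme is preincubated with an 8-point titration (5 nM–87.5 uM final) for 30 min at 37C.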

The nature of assay [9]: CCTE_Shafer_MEA_dev_firing_rate_mean: CCTE's Neural Network Formation Assay for Mean Firing Rate, Shafer Lab (AID 2284031; active = hit-call score of the fitted dose curve at least 0.9, where 1 is the maximum; inactive = score below 0.9;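 also: curve fitted for loss of firing so AC50 reflects decreased mean firing rate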). The essentials:
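Rat primary cortical neurons were seeded on multielectrode arrays and treated from plating through day 12, with redosing at each feed. Spontaneous spiking was recorded four times; mean firing rate AUC was fitted downward against DMSO.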

A short description of assay [10]: CCTE_Shafer_MEA_dev_per_burst_spike_percent: CCTE's Neural Network Formation Assay for Percent of Spikes in a Burst, Shafer Lab (AID 2284032; active = hit-call score of the fitted dose curve at least 0.9, where 1 is the maximum; inactive = score below 0.9;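 also: fitted as a decrease in burst spike percentage below DMSO baseline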). The essentials:
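Rat primary cortical neurons on 16-electrode MEA wells, dosed from plating day 0 for 12 days with renewal on DIV 5 and 9; spikes-in-bursts percentage averaged over bursting electrodes, collapsed as AUC across days 5, 7, 9, 12; loss direction versus DMSO.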

Assay [11] in a line: CCTE_Shafer_MEA_dev_active_electrodes_number: CCTE's Neural Network Formation Assay for Number of Active Electrodes, Shafer Lab (AID 2284040).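 Also: potency for loss of active electrodes versus DMSO so lower counts are hits.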 The essentials:
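Primary rat cortical neurons on 16-electrode MEA wells, exposed from day 0 through day 12 with compound renewed at DIV 5 and 9 feeds. Active electrodes (mean firing ≥5 spikes/min) counted at DIV 5, 7, 9, 12; trapezoidal AUC across days, loss-of-signal versus DMSO.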

Assay [12] can be described thus: CCTE_Shafer_MEA_dev_burst_rate: CCTE's Neural Network Formation Assay for Burst Rate, Shafer Lab (AID 2284042; active = hit-call score of the fitted dose curve at least 0.9, where 1 is the maximum; inactive = score below 0.9;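 also: potency for loss of burst rate below DMSO control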). The essentials: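 Cells plated, treated day 0; recorded DIV 5, 7, 9, 12; fed and re-treated DIV 5, 9. Endpoint: bursts per recording time, active-electrode well mean, trapezoidal AUC, fitted in decreasing direction against DMSO baseline.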
Assay [13] in a line: CCTE_Shafer_MEA_dev_per_burst_interspike_interval: CCTE's Neural Network Formation Assay for Burst Interspike Interval, Shafer Lab (AID 2284044; active = hit-call score of the fitted dose curve at least 0.9, where 1 is the maximum; inactive = score below 0.9;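 also: potency for a decrease of within-burst interspike interval below DMSO level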). The essentials:
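Readout is the average time between spikes inside single-electrode bursts, taken as a well mean across bursting electrodes. Cortical neurons from rat developed networks on MEA plates under continuous 12-day exposure; recordings on days 5, 7, 9 and 12 were integrated by trapezoidal AUC.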

The nature of assay [14]: CCTE_Shafer_MEA_dev_burst_duration_mean: CCTE's Neural Network Formation Assay for Mean Burst Duration, Shafer Lab (AID 2284045; active = hit-call score of the fitted dose curve at least 0.9, where 1 is the maximum; inactive = score below 0.9;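 also: curve fitted for loss meaning shorter burst duration than DMSO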). The essentials:
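Primary rat cortical neurons on PEI-coated 16-electrode MEA wells, exposed from plating through day 12 with compound renewed at DIV 5 and 9; spontaneous activity recorded days 5, 7, 9, 12. Well-mean burst duration collapsed as trapezoidal AUC, fitted for loss versus DMSO.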

Assay [15] in a line: CCTE_Shafer_MEA_dev_interburst_interval_mean: CCTE's Neural Network Formation Assay for Mean Interburst Interval, Shafer Lab (AID 2284046; active = hit-call score of the fitted dose curve at least 0.9, where 1 is the maximum; inactive = score below 0.9;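 also: curve fitted for decrease in interburst interval relative to DMSO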). The essentials: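 Developing rat cortical networks on 48-well MEAs receive compound from the day of plating. Burst intervals from each active electrode are averaged per well, and AUC over the recording days is fitted in the negative direction against DMSO.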

The nature of assay [16]: CCTE_Shafer_MEA_dev_inter_network_spike_interval_mean: CCTE's Neural Network Formation Assay for Mean Inter-network Spike Interval, Shafer Lab (AID 2284047; active = hit-call score of the fitted dose curve at least 0.9, where 1 is the maximum; inactive = score below 0.9;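 also: potency for a decrease in mean inter-network spike interval below DMSO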). The essentials: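 Rat cortical cultures, 1.5 x 10^5 cells/well on 48-well MEA plates; continuous exposure days 0–12, medium and compound refreshed DIV 5, 9. Mean time between consecutive network-spike peaks; AUC across DIV 5/7/9/12; DMSO baseline, negative fitting direction.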

Cellular tumor antigen p53 (Homo sapiens), sequence (P04637 whole entry, looked up): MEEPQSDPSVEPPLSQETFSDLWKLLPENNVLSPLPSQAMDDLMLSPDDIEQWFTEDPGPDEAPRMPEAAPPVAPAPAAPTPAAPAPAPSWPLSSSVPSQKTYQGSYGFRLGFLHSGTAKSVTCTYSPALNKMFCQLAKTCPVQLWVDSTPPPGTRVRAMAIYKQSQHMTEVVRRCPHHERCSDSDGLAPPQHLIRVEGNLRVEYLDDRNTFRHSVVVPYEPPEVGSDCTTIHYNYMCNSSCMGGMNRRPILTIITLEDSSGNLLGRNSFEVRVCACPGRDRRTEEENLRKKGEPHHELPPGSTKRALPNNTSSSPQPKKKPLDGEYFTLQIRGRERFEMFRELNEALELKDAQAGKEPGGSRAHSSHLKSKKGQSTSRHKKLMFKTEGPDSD
Luciferin 4-monooxygenase (Photinus pyralis), sequence (P08659 whole entry, looked up): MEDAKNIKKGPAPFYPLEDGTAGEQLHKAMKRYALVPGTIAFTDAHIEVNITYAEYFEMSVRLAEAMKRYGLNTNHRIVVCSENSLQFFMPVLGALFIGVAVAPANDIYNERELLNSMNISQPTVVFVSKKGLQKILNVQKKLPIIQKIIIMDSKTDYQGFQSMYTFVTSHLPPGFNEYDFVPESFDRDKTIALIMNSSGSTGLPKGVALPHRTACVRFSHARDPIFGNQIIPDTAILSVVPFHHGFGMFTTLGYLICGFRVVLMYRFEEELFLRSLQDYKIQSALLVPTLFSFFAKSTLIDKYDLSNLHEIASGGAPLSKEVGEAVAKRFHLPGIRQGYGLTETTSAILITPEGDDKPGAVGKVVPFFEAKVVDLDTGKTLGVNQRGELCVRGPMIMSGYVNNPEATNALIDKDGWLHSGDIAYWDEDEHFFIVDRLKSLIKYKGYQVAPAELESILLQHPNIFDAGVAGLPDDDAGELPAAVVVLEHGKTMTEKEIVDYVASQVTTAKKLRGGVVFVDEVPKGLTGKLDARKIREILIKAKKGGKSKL

Consider `[CH3][Hg][Cl]`, for which the AC50 in assay [1] is 44800 nM (active); in assay [2], 79600 nM (active); in [3], 1770 nM (active); in assay [4], 2250 nM (active); in assay [7] it was 4180 nM (active); in assay [8], 4220 nM (active). Also, the AC50 in assay [9] is 177 nM (active); in assay [10] it was 306 nM (active); in assay [11], 360 nM (active); in [12], 207 nM (active); in [13] it was 322 nM (active); in assay [14] it was 260 nM (active). Further, the AC50 in assay [15] is 340 nM (active); in assay [16], 5.7 nM (active). Moreover, the outcome in assay [5] and in assay [6] was inactive.
